Laboratory results taken from PubChem BioAssay (NCATS).
Results filed as inconclusive are left out. Values without a mark were called inactive. Active and inactive are the calls of the source. Calls come from the whole dose curve; as a rule, active = well fitted curve in the direction sought with a large enough effect; inconclusive = small, poorly fitted or top-dose-only effect, or another doubt; inactive = no such curve, though single readings can be large; an effect the other way counts as inactive or inconclusive.

Test: qHTS of pediatric cancer cell lines to identify multiple opportunities for drug repurposing: Confirmatory screen for MG 63 (6-TG R) cells (AID 1347119); note: nearly all actives have a fitted effect of over 55% in size;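 for activity change, negative = cytotoxicity: plate controls were DMSO neutral control for no effect and bortezomib for full effect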
Conditions: MG-63 (6-TG resistant) osteosarcoma viability; series mostly up to 95.5 µM; activity change, negative = cytotoxicity: at the top concentration
Source text: Drug repurposing or repositioning has been offered as a strategy for drug development in oncology programs. This approach has special potential for childhood cancers and other rare or orphan diseases, where the expected return on new drug development has been a disincentive to pharmaceuticals.
In this project we exploit the poly-pharmacology of drugs to discover new indications via phenotypic screening of a panel of 19 well-characterized cell lines derived from solid tumors seen in children and adolescents. The goal is to identify approved drugs with previously unrecognized anticancer properties that has the potential to reveal new mechanisms and biological processes involved in carcinogenesis or drug resistance. We employed a titration-based paradigm (quantitative high-throughput screening or qHTS), where all compounds were tested at multiple concentrations for their effect on cell viability. Concentration-response curves (CRCs) were derived directly from the primary screen, and both potency and efficacy values were used to identify compounds with robust bioactivity profiles. We screened the NIH Chemical Genomics Center (NCGC) Pharmaceutical Collection (NPC) and Mechanism Interrogation Plate (MIPE) small molecule collections of approved and investigational compounds against these cell lines; and measured metabolically active cells after 48 hours of compound treatment as a proxy for cell viability.
Assay Submitter: Nathalia J. Martinez, National Center for Advancing Translational Sciences, National Institutes of Health, Rockville, MD, USA; email: natalia.martinez@nih.gov
[1] Shen, M et al. Quantitative high-throughput phenotypic screening of pediatric cancer cell lines identifies multiple opportunities for drug repurposing. Oncotarget 2017 Dec 19;9(4):4758-4772. PMID 29435139.
The cells were obtained from University of North Carolina (UNC), Pediatric Preclinical Testing Program (PPT), and Coriell Institute (CI).
qHTS cell viability assay:
Cells were assayed in growth media at a density of 500-1,000 cells/well. Five microliters of cells were dispensed into 1,536-well, white, solid-bottom, TC-treated plates (Greiner Bio One) using a multidrop dispenser and incubated at 37 degrees C, 5% CO2, under a humidified atmosphere for 5 hours. Twenty-three nanoliters of compounds and controls (neutral control DMSO or positive control bortezomib at final concentration of 2.3 µM) were subsequently transferred by Kalypsys pintool. For primary screens, the MIPE collection was tested at 11-point dilutions (final concentrations range from 0.78 nM to 46 µM) and the NPC collection at 8-point dilutions (final concentrations range from 0.59 nM to 46 µM). Compounds tested in follow-up screens were assayed at 11-point dilutions. Cells were incubated for 48 hours, followed by addition of 3 µL of CellTiter-Glo (Promega). After a 15 min incubation at room temperature, samples were analyzed for luminescence intensity using a ViewLux High-throughput CCD imager equipped with clear filters.
Potency is the fitted concentration of half-maximal effect.

Question: With `Nc1ccc([N+](=O)[O-])cc1O` as the compound, how does the “activity change, negative = cytotoxicity” value read?
Answer: -22.2%

Question: Which Potency does the source give for `CN(C)c1ccc(C(=C2C=CC(=[N+](C)C)C=C2)c2ccccc2)cc1` here?
Answer: 0.208 µM (active)

Question: With `COC(=O)Nc1nc2ccc(C(=O)C3CC3)cc2[nH]1` as the compound, how does the Potency read?
Answer: 1.47 µM (active)

Question: Which Potency does the source give for `N=C1N=C(N)c2cc3ccccc3cc21` here?
Answer: 19.1 µM (active)

Question: For `Oc1c(Br)cc(Br)c2cccnc12`, which Potency is on record?
Answer: 16.5 µM (active)

Question: For `[O-][n+]1ccccc1SSc1cccc[n+]1[O-]`, which “activity change, negative = cytotoxicity” value is on record?
Answer: 20% [at 29.6 µM]

Test: qHTS of pediatric cancer cell lines to identify multiple opportunities for drug repurposing: Confirmatory screen for control Hh wild type fibroblast cells (AID 1347121); note: nearly all actives have a fitted effect of over 70% in size;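 for activity, negative = cytotoxic: plate controls were DMSO for no effect and bortezomib for full effect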
Conditions: viability qHTS; series mostly up to 45.9 µM; activity, negative = cytotoxic: at the top concentration
In short: (§1)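 Cells (500-1,000/well) in growth media were settled 5 h at 37 degrees C, then given compounds for 48 h. Viability was read as CellTiter-Glo luminescence. Primary runs used MIPE at 11 points (0.78 nM-46 µM) and NPC at 8 points (0.59 nM-46 µM); follow-ups used 11 points.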

Question: Which “activity, negative = cytotoxic” value does the source give for `Nc1ccc([N+](=O)[O-])cc1O` here?
Answer: 6.76% [at 95.5 µM]

Question: For `CN(C)c1ccc(C(=C2C=CC(=[N+](C)C)C=C2)c2ccccc2)cc1`, which Potency is on record?
Answer: 0.737 µM (active)

Question: For `COC(=O)Nc1nc2ccc(C(=O)C3CC3)cc2[nH]1`, which “activity, negative = cytotoxic” value is on record?
Answer: -2.53%

Question: For `[O-][n+]1ccccc1SSc1cccc[n+]1[O-]`, which “activity, negative = cytotoxic” value is on record?
Answer: -8.14% [at 29.6 µM]

Test: qHTS of pediatric cancer cell lines to identify multiple opportunities for drug repurposing: Confirmatory screen for Rh41 cells (AID 1347123);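 note: 48 h compound exposure; nearly all actives have a fitted effect of over 60% in size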;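 for activity change, negative = cytotoxic: plate controls were DMSO for no effect and bortezomib for full effect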
Conditions: Rh41 rhabdomyosarcoma cells, viability/cytotoxicity qHTS; series mostly up to 97.2 µM; activity change, negative = cytotoxic: at the top concentration
In short: as §1

Question: For `Nc1ccc([N+](=O)[O-])cc1O`, which “activity change, negative = cytotoxic” value is on record?
Answer: -18.5%

Question: For `CN(C)c1ccc(C(=C2C=CC(=[N+](C)C)C=C2)c2ccccc2)cc1`, which Potency is on record?
Answer: 0.414 µM (active)

Question: For `N=C1N=C(N)c2cc3ccccc3cc21`, which Potency is on record?
Answer: 30.2 µM (active)

Question: Which Potency does the source give for `COc1cccc2c1C(=O)c1c(O)c3c(c(O)c1C2=O)C[C@@](O)(C(=O)CO)C[C@@H]3O[C@H]1C[C@H](N)[C@H](O[C@@H]2CCCCO2)[C@H](C)O1` here?
Answer: 2.93 µM (active)
